This is an account of results in PubChem BioAssay.

For some of these results: Results with a measured potency or affinity are listed apart. Activity calls are given as the source filed them. Unless noted, no rule for the calls is given here.

A short description of assay [1]: antimalarial activity against Dd2 strain (AID 2302;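 active = growth inhibition above 50% at the single 2 µM test dose, taken to imply half-maximal potency below 2 µM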;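 also: 0% = DMSO untreated growth and 100% = chloroquine plus artemisinin killed control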). Particulars: P. falciparum Dd2 in RBCs, LDH growth readout, 72 h; at 2 µM; active compounds read high.
Assay [2] in a line: HepG2 cytotoxicity, primary screen, cytotoxicity control for P. falciparum antimalarial project, cell-based, ATP luminescence (AID 2303;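 active = inhibition above 50%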;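 also: 0% = DMSO wells and 100% = digitonin-killed cells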). The conditions noted are these: HepG2 viability, 24-48 h, at 10 µM, active compounds read high.
Assay [3] addresses L-lactate dehydrogenase (Plasmodium falciparum (isolate CDC / Honduras)) (UniProt Q27743). Kind of assay: PfLDH activity inhibition – cell lysate, 3D7 strain, counter-screen for P. falciparum growth inhibition project (AID 2304).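 Also: 0% = vehicle and 100% = reference inhibitor.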 Particulars: P. falciparum 3D7 crude extract, LDH APAD/NBT absorbance; at 2 µM; active compounds read high.
Assay [4] is described as follows: inhibition of 3D7 malaria parasite growth – strain 3D7 (AID 2306).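 Also: 0% = DMSO wells and 100% = chloroquine plus artemisinin control wells.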 Particulars: P. falciparum 3D7 erythrocytic growth, LDH absorbance, 72 h; at 2 µM; active compounds read high.
Assay [5] concerns the target Calcium-dependent protein kinase 1 (Plasmodium falciparum (isolate 3D7)) (UniProt P62344). Kind of assay: PfCDPK1 kinase inhibitors, biochemical, TCAMS library (AID 1159585; cut-off not given, nearly all actives have IC50 up to about 0.98 µM;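 also: inhibitors leave more ATP so luminescence rises with inhibition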). Particulars: recombinant PfCDPK1, Kinase-Glo ATP depletion luminescence. (In Kinase-Glo more light means more ATP remaining.)
Assay [6] addresses Plasmodium falciparum protein kinase 6 (PK6, PF3D7_1337100) (UniProt Q8IDW1). The experiment in a line: PfPK6 kinase inhibitors, biochemical, TCAMS library (AID 1159586). Particulars: recombinant PfPK6, Kinase-Glo ATP depletion luminescence.
The target of assay [7] is Protein kinase 7 (PK7), Plasmodium falciparum 3D7 (PF3D7_0213400) (UniProt Q7YTF7). The experiment in a line: inhibition of Plasmodium PK7 catalytic activity – biochemical, TCAMS antimalarial set, Kinase-Glo luminescence (AID 1159587). Particulars: recombinant PfPK7, Kinase-Glo ATP depletion luminescence.
Assay [8] concerns the target Calcium-dependent protein kinase 4 (Plasmodium falciparum (isolate 3D7)) (UniProt Q8IBS5). The experiment in a line: PfCDPK4 kinase inhibitors, biochemical, TCAMS library (AID 1159588; cut-off not given, nearly all actives have IC50 up to about 0.91 µM). Particulars: recombinant PfCDPK4, Kinase-Glo ATP depletion luminescence.

Sequence of Protein kinase 7 (PK7), Plasmodium falciparum 3D7 (PF3D7_0213400) (Q7YTF7 1-343): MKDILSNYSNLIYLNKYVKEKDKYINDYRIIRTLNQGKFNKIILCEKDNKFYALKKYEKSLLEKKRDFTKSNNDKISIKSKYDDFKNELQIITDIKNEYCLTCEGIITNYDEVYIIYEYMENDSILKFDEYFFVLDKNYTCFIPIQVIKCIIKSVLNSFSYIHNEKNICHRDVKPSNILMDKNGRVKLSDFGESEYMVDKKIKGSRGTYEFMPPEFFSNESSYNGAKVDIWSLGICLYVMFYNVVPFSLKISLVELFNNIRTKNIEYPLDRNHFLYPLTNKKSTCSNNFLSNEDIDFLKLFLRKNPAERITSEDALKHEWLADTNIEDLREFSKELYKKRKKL
Sequence of L-lactate dehydrogenase (Plasmodium falciparum (isolate CDC / Honduras)) (Q27743 whole entry, looked up): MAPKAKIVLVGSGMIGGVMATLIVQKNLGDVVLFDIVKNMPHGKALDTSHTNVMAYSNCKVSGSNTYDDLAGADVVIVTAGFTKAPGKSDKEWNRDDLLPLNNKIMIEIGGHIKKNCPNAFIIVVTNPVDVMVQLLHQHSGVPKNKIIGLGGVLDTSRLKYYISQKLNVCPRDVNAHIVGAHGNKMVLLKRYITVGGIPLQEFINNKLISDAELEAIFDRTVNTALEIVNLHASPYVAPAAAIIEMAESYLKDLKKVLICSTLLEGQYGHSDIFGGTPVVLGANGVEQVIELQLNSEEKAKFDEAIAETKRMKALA
Sequence of Calcium-dependent protein kinase 1 (Plasmodium falciparum (isolate 3D7)) (P62344 whole entry, looked up): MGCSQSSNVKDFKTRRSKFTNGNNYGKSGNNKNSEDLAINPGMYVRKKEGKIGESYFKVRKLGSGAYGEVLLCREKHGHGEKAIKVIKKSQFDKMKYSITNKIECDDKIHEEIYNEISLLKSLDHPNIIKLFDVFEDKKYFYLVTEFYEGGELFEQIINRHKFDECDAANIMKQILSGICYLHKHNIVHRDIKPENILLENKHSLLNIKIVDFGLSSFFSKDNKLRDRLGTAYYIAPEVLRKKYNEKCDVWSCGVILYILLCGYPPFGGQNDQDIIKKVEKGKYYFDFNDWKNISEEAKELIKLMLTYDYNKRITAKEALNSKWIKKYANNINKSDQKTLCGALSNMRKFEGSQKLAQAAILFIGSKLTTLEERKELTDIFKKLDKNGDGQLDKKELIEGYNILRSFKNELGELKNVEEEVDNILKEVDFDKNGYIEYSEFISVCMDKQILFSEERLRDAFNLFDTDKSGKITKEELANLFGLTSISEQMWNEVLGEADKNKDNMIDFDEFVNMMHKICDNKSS
Sequence of Calcium-dependent protein kinase 4 (Plasmodium falciparum (isolate 3D7)) (Q8IBS5 whole entry, looked up): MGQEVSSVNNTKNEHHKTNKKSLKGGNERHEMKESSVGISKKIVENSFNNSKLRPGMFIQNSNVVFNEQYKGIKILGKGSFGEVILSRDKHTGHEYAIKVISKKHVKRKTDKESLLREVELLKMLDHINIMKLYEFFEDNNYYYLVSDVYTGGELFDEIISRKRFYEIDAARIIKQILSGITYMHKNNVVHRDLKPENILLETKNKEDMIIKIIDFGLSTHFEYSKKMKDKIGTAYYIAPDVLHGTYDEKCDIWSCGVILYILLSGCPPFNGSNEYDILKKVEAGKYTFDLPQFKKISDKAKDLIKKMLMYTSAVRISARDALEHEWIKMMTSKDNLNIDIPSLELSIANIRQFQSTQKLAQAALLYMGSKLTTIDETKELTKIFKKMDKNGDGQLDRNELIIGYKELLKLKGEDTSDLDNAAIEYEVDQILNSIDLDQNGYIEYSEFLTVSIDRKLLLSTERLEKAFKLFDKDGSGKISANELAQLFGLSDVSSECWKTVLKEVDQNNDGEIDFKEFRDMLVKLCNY
Sequence of Plasmodium falciparum protein kinase 6 (PK6, PF3D7_1337100) (Q8IDW1 1-305): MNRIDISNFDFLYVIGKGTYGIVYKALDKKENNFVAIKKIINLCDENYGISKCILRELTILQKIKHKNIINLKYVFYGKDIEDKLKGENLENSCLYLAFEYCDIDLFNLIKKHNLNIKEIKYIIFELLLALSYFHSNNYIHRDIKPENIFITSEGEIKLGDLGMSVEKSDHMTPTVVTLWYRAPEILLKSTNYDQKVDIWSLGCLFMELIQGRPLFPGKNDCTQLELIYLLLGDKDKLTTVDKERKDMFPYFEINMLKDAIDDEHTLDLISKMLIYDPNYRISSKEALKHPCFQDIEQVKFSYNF

As for `COc1ccc(CN(C)C(=O)CCNS(=O)(=O)c2ccc3c(c2)OCCCO3)cc1F`, the values for the growth inhibition in assay [1] and in assay [4] were 94% (active) and 96% (active), respectively. Also, the inhibition is 9% (inactive) in assay [2] and 0% (inactive) in assay [3]. The result in assay [5], in assay [6], in assay [7] and in assay [8] was inactive.

Consider `CCCCCCn1c(Sc2ccc(C#N)c([N+](=O)[O-])c2)nnc1-c1cccs1`, for which the values for the growth inhibition in assay [1] and in assay [4] were 60% (active) and 97% (active), respectively. Further, the inhibition is 26% (inactive) in assay [2] and -4% (inactive) in assay [3]. The outcome in assay [5], in assay [6], in assay [7] and in assay [8] was inactive.

`O=C1COC2(CN1C1CCN(Cc3ccc(O)c(Cl)c3)C1)c1ccccc1-c1ccccc12` (stereo not given): the growth inhibition was 63% (active) in assay [1] and 93% (active) in assay [4]. Moreover, the inhibition in assay [2] was 5% (inactive); in assay [3] it was 3% (inactive). The result in assay [5], in assay [6], in assay [7] and in assay [8] was inactive.

Consider `Brc1cccc(Nc2nccc(Nc3ccc(Oc4ccccc4)cc3)n2)c1`, for which the results for the growth inhibition in assay [1] and in assay [4] were 5% (inactive) and 89% (active), respectively. The inhibition is -6% (inactive) in assay [2] and -4% (inactive) in assay [3]. Further, the result in assay [5], in assay [6], in assay [7] and in assay [8] was inactive.

For the compound `CCc1ccc(NC(=O)c2ccc(CN3CCCN(CC4CCCCC4)CC3)cc2)cc1`, the growth inhibition is 48% (inactive) in assay [1] and 96% (active) in assay [4]. The results for the inhibition in assay [2] and in assay [3] were 48% (inactive) and 3% (inactive), respectively. Besides, the outcome in assay [5], in assay [6], in assay [7] and in assay [8] was inactive.

For `COC(=O)c1cccc(CNCc2ccc(-c3ccc(-c4nc5ccc(C(F)(F)F)cc5[nH]4)cc3)cc2)c1`, the growth inhibition in assay [1] was 98% (active); in assay [4], 101% (active). The inhibition in assay [2] is 22% (inactive); in assay [3], 0% (inactive). Further, the outcome in assay [5], in assay [6], in assay [7] and in assay [8] was inactive.

For `Cc1nc2ccc3ccc(CNc4ccc5c(c4)CN([C@@H](CCC(=O)O)C(=O)O)C5=O)cc3c2c(=O)[nH]1`, the growth inhibition in assay [1] is 95% (active); in assay [4], 94% (active). The inhibition in assay [2] was 41% (inactive); in assay [3] it was 2% (inactive). Besides, the result in assay [5], in assay [6], in assay [7] and in assay [8] was inactive.

Turning to `Cc1ccc(CNC(=O)[C@H](CCCN)Nc2nc(Nc3ccccc3)ncc2C)cc1`, the growth inhibition in assay [1] was -4% (inactive); in assay [4], 97% (active). Further, the values for the inhibition in assay [2] and in assay [3] were -1% (inactive) and -2% (inactive), respectively. Besides, the outcome in assay [5], in assay [6], in assay [7] and in assay [8] was inactive.

On to `Cc1ccc(NC(=O)c2ccc(N3CCN(c4ccncc4)CC3)cn2)cc1F`, for which the results for the growth inhibition in assay [1] and in assay [4] were 77% (active) and 98% (active), respectively. Besides, the inhibition in assay [2] and in assay [3] was 2% (inactive) each time. The result in assay [5], in assay [6], in assay [7] and in assay [8] was inactive.

As to `Nc1nc(N)c2c(ccc3nn(Cc4cccnc4)cc32)n1`, the growth inhibition was 0% (inactive) in assay [1] and 96% (active) in assay [4]. The values for the inhibition in assay [2] and in assay [3] were 41% (inactive) and 0% (inactive), respectively. Moreover, the result in assay [5], in assay [6], in assay [7] and in assay [8] was inactive.

Regarding `Fc1ccc(CN2CCN(c3ncnc4cc(-c5ccccc5)sc34)CC2)cc1`, the growth inhibition in assay [1] and in assay [4] was 82% (active) in each case. Besides, the inhibition in assay [2] is 7% (inactive); in assay [3] it was 4% (inactive). The result in assay [5], in assay [6], in assay [7] and in assay [8] was inactive.

For the compound `O=C(Nc1ccc(N2CCN(c3ncccc3C(F)(F)F)CC2)nc1)c1cccs1`, the growth inhibition in assay [1] was 40% (inactive); in assay [4], 83% (active). Moreover, the values for the inhibition in assay [2] and in assay [3] were 7% (inactive) and -7% (inactive), respectively. The outcome in assay [5], in assay [6], in assay [7] and in assay [8] was inactive.

Turning to `CCCCCCN1CCCN(Cc2ccc(C(=O)Nc3ccc(C)c(F)c3)cc2)CC1`, the growth inhibition in assay [1] was 58% (active); in assay [4] it was 92% (active). The inhibition in assay [2] was 47% (inactive); in assay [3], 0% (inactive). Also, the result in assay [5], in assay [6], in assay [7] and in assay [8] was inactive.

Take `COc1ccc(Nc2nccc(N3CCC(NC(=O)Nc4ccc5c(c4)OCO5)C3)n2)cc1` (stereo not given): the values for the growth inhibition in assay [1] and in assay [4] were 57% (active) and 98% (active), respectively. Besides, the inhibition in assay [2] was 27% (inactive); in assay [3] it was -2% (inactive). Further, the result in assay [5], in assay [6], in assay [7] and in assay [8] was inactive.

For `CNCCNCc1cccc(-c2cccc(-c3nc4ccc(C(F)(F)F)cc4[nH]3)c2)c1`, the growth inhibition in assay [1] was 97% (active); in assay [4], 100% (active). Moreover, the values for the inhibition in assay [2] and in assay [3] were 22% (inactive) and -2% (inactive), respectively. For the same compound, the result in assay [5], in assay [6], in assay [7] and in assay [8] was inactive.

As to `CN1CCN(c2cc(-c3cccc(C(F)(F)F)c3)nc(-c3ccncc3)n2)CC1`, the values for the growth inhibition in assay [1] and in assay [4] were 98% (active) and 102% (active), respectively. Besides, the inhibition in assay [2] is 38% (inactive); in assay [3] it was 1% (inactive). Moreover, the outcome in assay [5], in assay [6], in assay [7] and in assay [8] was inactive.

For `CCNc1cc(C(=O)N[C@@H](Cc2ccc(F)c(F)c2)[C@H](O)CNC2CCCCC2)cc(N2CCCCS2(=O)=O)c1`, the growth inhibition in assay [1] is 84% (active); in assay [4], 100% (active). Besides, the inhibition was 1% (inactive) in assay [2] and -2% (inactive) in assay [3]. Besides, the result in assay [5], in assay [6], in assay [7] and in assay [8] was inactive.

Consider `CCN1CCC(N(Cc2ccc(-c3ccc(C(F)(F)F)cc3)cc2)C(=O)Cn2c(CCc3cccc(F)c3F)cc(=O)c3cn(C)nc32)CC1`, for which the growth inhibition in assay [1] was 87% (active); in assay [4], 95% (active). Further, the results for the inhibition in assay [2] and in assay [3] were 27% (inactive) and 2% (inactive), respectively. Moreover, the outcome in assay [5], in assay [6], in assay [7] and in assay [8] was inactive.

Consider `CCNc1cc(C(=O)N[C@@H](Cc2ccccc2)[C@H](O)CNC2(C(C)C)CCC2)cc(N2CCCCS2(=O)=O)c1`, for which the results for the growth inhibition in assay [1] and in assay [4] were 85% (active) and 99% (active), respectively. The figures for the inhibition in assay [2] and in assay [3] were -3% (inactive) and -2% (inactive), respectively. Moreover, the result in assay [5], in assay [6], in assay [7] and in assay [8] was inactive.

On to `CC(C)Sc1nc2c(c(=O)n1CCc1ccccc1)C1(CCCCC1)Cc1ccccc1-2`, for which the growth inhibition in assay [1] is 5% (inactive); in assay [4], 92% (active). The inhibition in assay [2] was 8% (inactive); in assay [3], 1% (inactive). In addition, the outcome in assay [5], in assay [6], in assay [7] and in assay [8] was inactive.

The inhibition is the relative decrease from the control value, in per cent.
